A selection: hits, their analogues and other compounds. The true share with any hit is near 1.3%.
PREPL inhibitor – human PREPL enzyme inhibition; Q4J6C6; recombinant PREPL, fluorescence polarization activity-based probe; inhibition, % at 5.96 µM; hit rate 0.68% among 320,000; in the data active means inhibition above about 43%
LYPLA1 counter – counter-screen for PME1 inhibitors: inhibitors of human LYPLA1; O75608; recombinant LYPLA1, FP-Rh probe fluorescence polarization; inhibition, % at 5.9 µM; hit rate 0.16% among 320,000; AID 2174;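 active means inhibition above the mean of all tested compounds plus 3 SD, set per campaign, cut at about 14% in these data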;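 further: inhibitors block serine hydrolase probe labeling of LYPLA1 so polarization falls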
Target sequence (O75608 whole entry, looked up): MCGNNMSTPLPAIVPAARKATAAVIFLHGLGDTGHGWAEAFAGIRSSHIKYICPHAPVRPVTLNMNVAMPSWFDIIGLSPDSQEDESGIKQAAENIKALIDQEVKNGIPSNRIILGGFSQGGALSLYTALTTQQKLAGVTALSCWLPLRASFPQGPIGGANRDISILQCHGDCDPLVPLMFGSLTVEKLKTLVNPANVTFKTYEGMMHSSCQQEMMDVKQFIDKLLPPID
PME-1 primary – PME-1 (human) inhibition; Q9Y570; inhibition, % at 5.9 µM; recombinant PME-1, FP-Rh probe fluorescence polarization; hit rate 0.53% among 320,000;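 active means inhibition above the campaign mean of all compounds plus 3 SD, cut at about 26% in these data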;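 further: competitive labeling of PME-1 active site by serine hydrolase directed probe; inhibitors block probe labeling so polarization falls and inhibition rises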
Fam108B counter – counter-screen for RBBP9 inhibitors: inhibitors of mouse Fam108B. recombinant Fam108B, FP-Rh probe fluorescence polarization. inhibition, % at 9.51 µM. hit rate 0.33% among 300,000;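 active means inhibition above the screen mean inhibition plus 3 SD, computed separately per campaign, cut at about 18% in these data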;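 further: inhibitors lower polarization as less probe binds the enzyme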
LYPLA2 counter – counter-screen for PME1 inhibitors: inhibitors of human LYPLA2; O95372; recombinant LYPLA2, FP-Rh probe fluorescence polarization; inhibition, % at 5.9 µM; hit rate 0.38% among 320,000; AID 2177;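 active means inhibition above the screen-wide mean plus 3 SD, limit set per campaign, cut at about 26% in these data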
Target sequence (O95372 whole entry, looked up): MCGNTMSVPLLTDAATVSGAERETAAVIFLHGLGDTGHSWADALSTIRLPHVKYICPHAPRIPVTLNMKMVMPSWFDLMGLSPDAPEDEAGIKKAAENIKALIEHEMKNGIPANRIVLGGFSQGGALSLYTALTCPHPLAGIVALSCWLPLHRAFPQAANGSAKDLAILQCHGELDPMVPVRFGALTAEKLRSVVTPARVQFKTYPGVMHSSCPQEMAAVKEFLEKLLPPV
Fam108b inh conf – Fam108b (mouse) hydrolase inhibition, confirmation assay; shares compounds with Fam108B counter; recombinant Fam108b, FP-Rh probe fluorescence polarization; inhibition, % at 9.51 µM; hit rate 44% among 930; AID 1978;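 active means inhibition above a limit from the primary screen, the mean over all compounds plus 3 SD, cut at about 19% in these data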;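 further: inhibitors free the probe so polarization falls as inhibition rises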
Fam108b ABPP HTS – inhibits mouse Fam108b in gel-based ABPP. inhibition, % at 20 µM. shares compounds with Fam108B counter. hit rate 44% among 260. recombinant Fam108b, fluorophosphonate probe; in the data active means inhibition above about 40%
LYPLA1 conf – LYPLA1 (human) inhibition, confirmation counter-screen. shares compounds with LYPLA1 counter. inhibition, % at 5.9 µM. hit rate 69% among 480. recombinant LYPLA1, FP-Rh probe fluorescence polarization;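 active means mean inhibition across replicates above the hit cutoff set in the primary screen, cut at about 15% in these data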;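 further: loss of FP-Rh probe labeling of LYPLA1 seen as lower polarization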
LYPLA2 conf – counter-screen for PME1 inhibitors: confirmation of human LYPLA2 inhibitors; shares compounds with LYPLA2 counter; recombinant LYPLA2, FP-Rh probe fluorescence polarization; hit rate 72% among 1,100; AID 2232; inhibition, % at 5.9 µM;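 active means mean inhibition across replicates above the hit cutoff set in the primary screen, cut at about 26% in these data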;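 further: blocked labeling of the enzyme by serine hydrolase FP-Rh probe lowers polarization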
Large screens that a line does not name were inactive (follow-up assays come after a bar, where shown).

Cc1cc(N/N=C/c2c(O)ccc3ccccc23)nc(-c2ccccc2O)n1	PME-1 primary 56.8, Fam108B counter 69.8, LYPLA2 counter 45.7 | Fam108b inh conf 102.8 | LYPLA2 conf inactive
O=C(O)c1ccc(S(=O)(=O)/N=C2\C=C(Nc3ccccc3F)C(=O)c3ccccc32)cc1	Fam108B counter 49.4, LYPLA2 counter 26.4 | Fam108b inh conf 66.5 | Fam108b ABPP HTS 85.0 | LYPLA2 conf 74.7
COc1ccc(/C(C)=N/Nc2ccc(C(=O)O)cc2)c(OC)c1	none
O=C(O)CSc1cc(NS(=O)(=O)c2ccc(Br)cc2)c2ccccc2c1O	PME-1 primary 29.8, Fam108B counter 22.3, LYPLA2 counter 37.5 | Fam108b inh conf inactive | LYPLA2 conf inactive
O=C(N/N=C/c1ccc(N2CCOCC2)c([N+](=O)[O-])c1)c1ccc(F)cc1	none
COc1ccc2c(c1)C(=NNc1ccc(C(=O)O)cc1)c1cc(OC)ccc1-2	LYPLA1 counter 28.3, Fam108B counter 30.4, LYPLA2 counter 36.7 | Fam108b inh conf 30.3 | Fam108b ABPP HTS inactive | LYPLA1 conf 18.8 | LYPLA2 conf inactive
COc1ccc(-c2ccc(/C=C(\NC(=O)c3ccccc3)C(=O)N3CCOCC3)o2)cc1	none
CC(=O)Nc1ccc(NC(=O)c2c(-c3ccccc3)noc2C)cn1	none
Nc1nc2ccccc2n1N=Cc1ccc(Br)cc1	none (no result: PREPL inhibitor, LYPLA1 counter, PME-1 primary, Fam108B counter, LYPLA2 counter) | Fam108b ABPP HTS inactive
O=C1c2ccccc2-c2onc3ccc(NCCCn4ccnc4)c1c23	PREPL inhibitor 110.2, LYPLA1 counter 104.7, PME-1 primary 108.9, Fam108B counter 121.8, LYPLA2 counter 112.2 | Fam108b inh conf 149.6 | Fam108b ABPP HTS 80.0 | LYPLA1 conf 109.4 | LYPLA2 conf 117.5
COC(=O)c1cc(NC(=O)c2ccc(C)cc2)c(=O)oc1C	none
COCCn1c(N)c(C(=O)NCC2CCCO2)c2nc3ccccc3nc21 (centres undefined)	LYPLA1 counter 70.1, PME-1 primary 38.0, Fam108B counter 60.9, LYPLA2 counter 70.5 | Fam108b inh conf inactive | LYPLA1 conf inactive | LYPLA2 conf inactive
O=C(CSc1ccc(Cl)cc1)NNC(=O)c1ccco1	none
CCOc1ccc(N2CC(C(=O)Nc3ccncc3)CC2=O)cc1 (centres undefined)	none
O=C(CN1C(=O)S/C(=C\c2cc(Cl)c(O)c(Cl)c2)C1=O)Nc1ccccc1	Fam108B counter 22.6, LYPLA2 counter 91.8 | Fam108b inh conf 19.1 | LYPLA2 conf 81.7
CN(c1ccccc1)S(=O)(=O)c1ccc(NC(=O)c2ccc(-c3ccccc3)cc2)cc1	LYPLA1 counter 22.3, PME-1 primary 63.6, Fam108B counter 45.4, LYPLA2 counter 30.4 | Fam108b inh conf 80.0 | Fam108b ABPP HTS 95.0 | LYPLA1 conf 25.9 | LYPLA2 conf 34.8
CCN(CC)c1ccc(/C=C(\C#N)C(=O)c2ccc(Br)cc2)cc1	LYPLA1 counter 32.2, Fam108B counter 60.9 | Fam108b inh conf 54.0 | Fam108b ABPP HTS inactive | LYPLA1 conf 76.9
O=C1c2cccc3c(O)ccc(c23)C(=O)N1c1ccc(Cl)cc1	LYPLA1 counter 20.4, PME-1 primary 36.6, Fam108B counter 20.3, LYPLA2 counter 33.1 | Fam108b inh conf inactive | LYPLA1 conf 15.5 | LYPLA2 conf inactive
O=C1Nc2ccccc2C(=O)N2C[C@@H](O)C[C@H]12	none
O=C(COC(=O)c1cncc(Br)c1)NCc1ccccc1	none
COC1=CC(=O)C(O)=C(CCCCCCCC=CCCCCCCCC2=C(O)C(=O)C=C(OC)C2=O)C1=O	none (no result: PREPL inhibitor, LYPLA1 counter, PME-1 primary, Fam108B counter, LYPLA2 counter) | Fam108b ABPP HTS inactive
COc1cccc2c1C(=O)c1c(O)c3c(c(O)c1C2=O)C[C@@](O)(C(C)=O)C[C@@H]3O[C@H]1C[C@H](N)[C@H](O)[C@H](C)O1	none (no result: PREPL inhibitor, LYPLA1 counter, PME-1 primary, Fam108B counter, LYPLA2 counter) | Fam108b ABPP HTS inactive
COc1cccc2cc(C(=O)C3=C(O)C(=O)N(CCN4CCOCC4)C3c3ccc(Cl)cc3)oc12 (centres undefined)	none
